ATXN2 expr inh: ATXN2 expression inhibition; HEK-293 ATXN2-luciferase reporter, luminescence, 24 h; Potency, µM (doses to about 57 µM), inactives show at the highest dose activity change, negative = inhibition, hits mostly inhibitors; 360,000 compounds, 0.72% hits; AID 1745845; note: % is set by controls: 0 for no effect and ±100 for the full control effect; nearly all actives have a fitted effect of over 55% in size
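ATXN2-luciferase reporter cells (luciferase flanked by upstream and downstream ATXN2 gene portions) were treated 24 h at 37 °C with compounds at up to 57 uM. SteadyGlo luminescence gave expression; GF-AFC fluorescence gave viability.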
KB-V1 MDR tox: KB-V1 MDR subline cytotoxicity; KB-V1 MDR cells viability, CellTiter-Glo, 72 h; Potency, µM (series often up to 46.1 µM), usual class: cytotoxic; 400,000 compounds, 3.4% hits; AID 1347076; note: % is set by controls: 0 for no effect and ±100 for the full control effect; nearly all actives have a fitted effect of over 60% in size
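Cells of the MDR subline KB-V1 are plated, dosed with compound at multiple concentrations, and incubated 72 h at 37 degrees C; CellTiter-Glo is then added and luminescence read after 10 min.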
HT1080 IDH1KD tx: HT-1080 IDH1 knockdown cell toxicity (counter line) | Potency, µM (top dose mostly 46.1 µM), without a hit: top-dose activity, negative = toxicity, hits mostly cytotoxic | HT-1080 IDH1 knockdown viability, ATP luminescence, 48 h | 360,000 compounds, 2% hits;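 note: 0% = DMSO wells and -100% = cell-free medium wells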
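Assay cells: HT-1080 with IDH1 knockdown, 750 per well, RPMI/5% FBS. Exposure: 48 h at 37 °C following 2 h pre-incubation. Read: CellTiter-Glo luminescence; fitted concentration-response, curve class assigned.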
KB-3-1 tox: kills parental KB-3-1 adenocarcinoma cells. KB-3-1 viability, CellTiter-Glo ATP luminescence, 72 h. Potency, µM (series often up to 46.1 µM), most hits filed as cytotoxic. 400,000 compounds, 1.4% hits. AID 1347075; note: % is set by controls: 0 for no effect and ±100 for the full control effect; nearly all actives have a fitted effect of over 60% in size
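Parental KB-3-1 adenocarcinoma cells in phenol-red-free DMEM with 10% FBS were pin-treated with compounds at several concentrations, incubated 72 h at 37 °C, and viability read by CellTiter-Glo luminescence; concentration-effect curves were fitted after normalization.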
ATXN viability: cell viability loss in ATXN counter-screen. AID 651635. Potency, µM (series often up to 56.7 µM), usual class: cytotoxic. 400,000 compounds, 0.49% hits. S2 cells (HEK-293 line with an ATXN2-luciferase reporter) viability, CellTiter-Fluor protease fluorescence, 24 h; note: nearly all actives have a fitted effect of over 40% in size
HT1080NT lethal: kills 2HG-producing HT-1080-NT fibrosarcoma cells; 360,000 compounds, 1.6% hits; Potency, µM (top dose mostly 46.1 µM), without a hit: at the highest dose activity, negative = less viability, hits mostly cytotoxic; HT-1080-NT fibrosarcoma viability, CellTiter-Glo ATP luminescence, 48 h;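 note: NT is the 2HG producing partner of a matched IDH1 knockdown line; 0% = DMSO-treated cells and -100% = media-only wells without cells; nearly all actives have a fitted effect of over 55% in size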
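Fibrosarcoma NT cells, 750 per well in 5% FBS RPMI, were exposed to compound for 48 hours. Viability: CellTiter-Glo luminescence.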
* hit, by the source's call; ! = not confirmed by another sample. In the library only some 6.2% were active in any assay of this set; here they are far more common. Calls come from the whole dose curve; as a rule, active = well fitted curve in the direction sought with a large enough effect; inconclusive = small, poorly fitted or top-dose-only effect, or another doubt; inactive = no such curve, though single readings can be large; an effect the other way counts as inactive or inconclusive. Potency is the fitted concentration of half-maximal effect.

Results for CC1CN(Cc2cccn2-c2cccnc2)Cc2cc(Cl)ccc2O1 (centres undefined) ?
ATXN viability: inactive

How did CCN1CCN(CCNC(=O)c2ccc(/C=C3/Sc4ccccc4N(Cc4ccccc4C)C3=O)cc2)CC1 do in these assays?
ATXN2 expr inh: inconclusive; KB-V1 MDR tox: inactive; HT1080 IDH1KD tx: 21µM*; KB-3-1 tox: inconclusive; ATXN viability: inconclusive; HT1080NT lethal: 15µM*

How did CC1=CC(C)(C)N2C(=O)C3(C(C#N)=C(N)Oc4cc(O)ccc43)c3c(C)c(C)cc1c32 (centres undefined) do in these assays?
ATXN2 expr inh: inconclusive; KB-V1 MDR tox: inconclusive; HT1080 IDH1KD tx: inconclusive; KB-3-1 tox: inconclusive; ATXN viability: 13µM*; HT1080NT lethal: inconclusive

What do the screens show for `CSc1cc2c(s1)c1cnn(Cc3cccc(N)c3)c(=O)c1n2C`?
KB-V1 MDR tox: inactive; KB-3-1 tox: inactive

How did Cc1ccc(S(=O)(=O)Nc2ccc(O)c3cccnc23)cc1 do in these assays?
ATXN2 expr inh: 22µM*; KB-V1 MDR tox: inactive; HT1080 IDH1KD tx: inconclusive; KB-3-1 tox: inactive; ATXN viability: inconclusive; HT1080NT lethal: -14%

How did Cc1ccc(N2C(=O)CCSC23C(=O)N(Cc2ccccc2)c2ccccc23)cc1 (centres undefined) do in these assays?
KB-V1 MDR tox: inconclusive; KB-3-1 tox: inactive

Results for COc1cccc(-c2sc3cc(OC)c(OC)cc3c2-c2ccc(OCCN3CCCCC3)cc2)c1 ?
ATXN2 expr inh: -21%; KB-V1 MDR tox: inactive; HT1080 IDH1KD tx: 16µM*; KB-3-1 tox: inactive; ATXN viability: 40µM*; HT1080NT lethal: inconclusive

Results for CCc1nnc(NC(=O)CSc2ccc(-c3nc4ccc(C)cc4[nH]3)cn2)s1 ?
ATXN2 expr inh: 15%; KB-V1 MDR tox: 7.3µM*; HT1080 IDH1KD tx: 4%; KB-3-1 tox: inactive; ATXN viability: inconclusive; HT1080NT lethal: -1%

How did O=C(COc1ccccc1)NCc1ccccc1 do in these assays?
ATXN2 expr inh: 13%; KB-V1 MDR tox: inactive; HT1080 IDH1KD tx: 10%; KB-3-1 tox: inactive; ATXN viability: inactive; HT1080NT lethal: 11%

Results for COc1cc(Cl)c(C)cc1Nc1c2c(nc3ccccc13)CCC2 ?
ATXN2 expr inh: inconclusive; KB-V1 MDR tox: inactive; KB-3-1 tox: 4.1µM*; ATXN viability: 14µM*

Results for COc1ccc(CNC(=O)CCc2c(C)nc3c(c2C)c(=O)n(C)c(=O)n3C)cc1 ?
ATXN2 expr inh: -7%; KB-V1 MDR tox: inactive; KB-3-1 tox: inactive; ATXN viability: inactive

How did Cc1ccc(-n2c3nc(=O)n(C)c(=O)c-3cc3c(Cl)cccc32)c(C)c1 do in these assays?
ATXN2 expr inh: 5%; KB-V1 MDR tox: inactive; KB-3-1 tox: inactive; ATXN viability: inactive

What do the screens show for `CCOC(=O)c1ccc(NC(=O)COc2ccccc2CNC2CCCC2)cc1`?
ATXN2 expr inh: inconclusive; KB-V1 MDR tox: inconclusive; HT1080 IDH1KD tx: 23µM*; KB-3-1 tox: inconclusive; ATXN viability: inconclusive; HT1080NT lethal: 23µM*

How did CN(C)c1cc[n+](CC(=O)Nc2ccc([N+](=O)[O-])cc2Cl)cc1 do in these assays?
ATXN2 expr inh: 15%; KB-V1 MDR tox: inconclusive; HT1080 IDH1KD tx: -28%; KB-3-1 tox: inconclusive; ATXN viability: inactive; HT1080NT lethal: -21%

Results for CCOc1ccc(S(=O)(=O)N2CCOCC2)c2ccccc12 ?
ATXN2 expr inh: -12%; KB-V1 MDR tox: inactive; HT1080 IDH1KD tx: -8%; KB-3-1 tox: inactive; ATXN viability: inactive; HT1080NT lethal: -2%
